According to PubChem BioAssay (NCI):
Compounds without any hit were thinned out: in the full panel of roughly 83,000, 20% have a hit.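 Activity criterion: percent growth below 10, measured after cells in 96-well plates were exposed to a single compound concentration for 48 hours.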 Activity calls are given as the source filed them.

Columns and labels:
Assay in all cases: NCI-60 one-dose screen, 48 h (100 = growth as untreated, 0 = no growth, -100 = all killed)
Conditions in all cases: 10 µM unless noted
BT-549 breast = system: BT-549 breast
MDA-MB-435 melanoma = system: MDA-MB-435 melanoma
SW-620 colon = system: SW-620 colon
MCF7 breast = system: MCF7 breast
HCT-116 colon = system: HCT-116 colon
HCC-2998 colon = system: HCC-2998 colon
KM12 colon = system: KM12 colon

Measured: growth

Cc1cc(C)c(OC(=O)CSc2nc3ccccc3c(=O)n2CCc2ccccc2)cc1C
inactive: BT-549 breast 104% | MDA-MB-435 melanoma 100% | SW-620 colon 103% | MCF7 breast 93.7% | HCT-116 colon 80.1% | HCC-2998 colon 102% | KM12 colon 92%

O=C1NCN(c2ccccc2)C12CCN(CCCC(c1ccc(F)cc1)c1ccc(F)cc1)CC2
inactive: BT-549 breast 61.6% | MDA-MB-435 melanoma 47.7% | SW-620 colon 77% | MCF7 breast 37.8% | HCT-116 colon 30.1% | HCC-2998 colon 15.9% | KM12 colon 76.3%

CCCCCCCC/C=C/CCCCCCCC1=NC(C)(C)CN1CC(C)O (stereo not given)
active: MDA-MB-435 melanoma 6% | SW-620 colon 6.69% | HCT-116 colon -85% | HCC-2998 colon 0.965% | KM12 colon 6.06%
inactive: BT-549 breast 86.7% | MCF7 breast 17.1%

CN(CC(=O)N(Cc1ccc(C2CCCCC2)cc1)c1ccc(C(=O)O)cc1)S(=O)(=O)c1c(F)c(F)c(F)c(F)c1F
inactive: BT-549 breast 75.4% | MDA-MB-435 melanoma 68.3% | MCF7 breast 10.6% | KM12 colon 90%
active: SW-620 colon -67% | HCT-116 colon 5.63% | HCC-2998 colon -62.9%

Clc1ccc(-c2nc(-c3cccs3)no2)c(Cl)c1
inactive: BT-549 breast 83% | MDA-MB-435 melanoma 111% | SW-620 colon 88.1% | MCF7 breast 29.2% | HCT-116 colon 94.6% | HCC-2998 colon 68% | KM12 colon 99.3%

O=C(O)c1ccc(NC(=O)c2ccc(Nc3ccnc(C(F)(F)F)c3)cc2)cc1
inactive: BT-549 breast 109% | MDA-MB-435 melanoma 104% | SW-620 colon 105% | MCF7 breast 100% | HCT-116 colon 104% | HCC-2998 colon 103% | KM12 colon 93.2%

COc1ccc2[nH]cc(/C=C3/C(=O)Nc4ccc(F)cc43)c2c1
inactive: BT-549 breast 134% | MDA-MB-435 melanoma 93.8% | SW-620 colon 101% | MCF7 breast 56.3% | HCT-116 colon 86% | HCC-2998 colon 93% | KM12 colon 27%

COc1cc2c(c(OC)c1OC)CCc1cnoc1-2
inactive: BT-549 breast 101% | MDA-MB-435 melanoma 103% | SW-620 colon 114% | MCF7 breast 104% | HCT-116 colon 176% | HCC-2998 colon 90.1% | KM12 colon 106%

COc1ccc(-c2csc(NC(=O)c3cc(OC)c(OC)c(OC)c3)n2)cc1
inactive: BT-549 breast 106% | MDA-MB-435 melanoma 96.4% | SW-620 colon 102% | MCF7 breast 98.3% | HCT-116 colon 106% | HCC-2998 colon 112% | KM12 colon 108%

O=C(/C(=N/O)S(=O)(=O)c1ccccc1)c1cccs1
inactive: BT-549 breast 103% | MDA-MB-435 melanoma 105% | SW-620 colon 117% | MCF7 breast 98% | HCT-116 colon 96.4% | HCC-2998 colon 93.2% | KM12 colon 107%

Cc1cc(NC(=O)Nc2cc(Cl)ccc2C)no1
inactive: BT-549 breast 147% | MDA-MB-435 melanoma 110% | SW-620 colon 110% | MCF7 breast 84.4% | HCT-116 colon 104% | HCC-2998 colon 99.3% | KM12 colon 107%

CN(CC(=O)Nc1nc2ccccc2[nH]1)S(=O)(=O)c1ccc(Cl)cc1
inactive: BT-549 breast 99.2% | MDA-MB-435 melanoma 91.2% | SW-620 colon 67.5% | MCF7 breast 40.9% | HCT-116 colon 72.8% | HCC-2998 colon 91.3% | KM12 colon 105%

O=C1/C(=C/c2ccc([N+](=O)[O-])s2)Oc2ccc(Br)cc21
active: BT-549 breast -46.2% | MDA-MB-435 melanoma -69.5% | SW-620 colon -63.5% | MCF7 breast -25.2% | HCT-116 colon -71.5% | HCC-2998 colon -79.9% | KM12 colon -51.3%

COc1ccc(C(=O)COc2cccc(/C=C3\Oc4ccc5ccccc5c4C3=O)c2)cc1
active: BT-549 breast -96.9%
inactive: MDA-MB-435 melanoma 94.7% | SW-620 colon 19% | MCF7 breast 10.1% | HCT-116 colon 29% | HCC-2998 colon 60% | KM12 colon 97.9%

CCC(C)CC(C)C(=O)c1c(O)ccn(OC)c1=O (stereo not given)
inactive: BT-549 breast 78.1% | MDA-MB-435 melanoma 73.6% | SW-620 colon 61.8% | MCF7 breast 74.3% | HCT-116 colon 47.6% | HCC-2998 colon 95.7% | KM12 colon 102%
